Many of the other results were omitted from the sample, so hits are more common in it than they were.
CHX counter – counter-screen for Shiga toxin inhibitors: cycloheximide protein synthesis inhibition. cell reporter, cycloheximide protein synthesis inhibition counterscreen. max response, %. 300,000 compounds, 12% hits. AID 2314; in the data active means max response mostly above about 13%, no sharp cut-off; inactive means mostly below about 14%; further: read at 38.3 µM for the half of the compounds with a filed dose
LASV entry inh – Lassa virus entry inhibition | Potency, µM (doses to about 37.9 µM), most hits filed as inhibitors | AID 540256 | 300,000 compounds, 1.2% hits | Lassa virus pseudotype entry inhibition, cell reporter; calls by dose curve; tested in HEK293 cells; further: nearly all actives have a fitted effect of over 50% in size
Marburg entry inh – Marburg virus entry inhibition | Marburg virus pseudotyped entry inhibition, cell reporter | Potency, µM (titrated, usually from 37.8 µM), hits mostly inhibitors | 300,000 compounds, 1.8% hits | AID 540276; calls by dose curve; tested in HEK293 cells
AMA1 RON2 block – disrupts binding of P. falciparum AMA1 to RON2; AlphaScreen AMA1-biotinylated RON2 peptide binding; Potency, µM (top dose mostly 58.2 µM), hits mostly inhibitors; 360,000 compounds, 0.2% hits; AID 720542; active means well fitted inhibition curve with a large enough effect; inconclusive means small, poorly fitted or top-dose-only effect; inactive means no such curve, though single readings can be large or run the other way; further: nearly all actives have a fitted effect of over 45% in size
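AMA1 (3D7) with his tag at 25 nM final met compounds first, then biotinylated RON2 peptide at 25 nM; detection used donor plus acceptor beads, 10 µg/mL apiece, read by AlphaScreen after 30 min at room temperature.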
Shiga inhibitor – Shiga toxin inhibition | Vero cells, Shiga toxin protein synthesis inhibition reporter | inhibition, % at 38.7 µM | 290,000 compounds, 9.2% hits | AID 2315; in the data active means inhibition mostly above about 28%, no sharp cut-off; inactive means mostly below about 43%
A number is an active result; 0 = inactive; ? = inconclusive; - = no result shown; + = active, no number; [ ] = another dose, or the depositor's remark.

SMILES | CHX counter | LASV entry inh | Marburg entry inh | AMA1 RON2 block | Shiga inhibitor
O=C(CNC(=O)c1cccc(F)c1)N/N=C/c1cccnc1 | 0 | - | - | 0 | 0
O=C(NCC(c1ccc2c(c1)OCO2)N1CCOCC1)c1cccc(Cl)c1 (stereo not given) | - | 0 | - | - | -
COc1cc(C(=O)NNC(=O)c2ccoc2C)cc(OC)c1OC | 0 | - | - | 0 | 0
CN1C(=O)C(O)(CC(=O)/C=C/C=C/c2ccccc2)c2ccccc21 (stereo not given) | 0 | ? | 0 | 0 | 0
O=C(CN1C(=O)NC2(CCCC2)C1=O)NNC(=O)c1ccccc1F | - | - | - | 0 | -
Cn1ccsc1=NC(=O)c1ccc(OC(F)(F)F)cc1 | 35.9 | 0 | ? | 0 | 82.6
O=C(Nc1ccccc1)C1Cc2c(-c3ccc(Cl)cc3)ccnc2O1 (stereo not given) | - | - | - | 0 | -
CCc1ccc(-c2cc(C(=O)NCc3ccccn3)c3ccccc3n2)cc1 | 64 | ? | ? | 0 | 92
CCc1ccc(C(=O)NNc2cc(Cl)cc(Cl)c2)cc1 | 0 | ? | ? | 0 | 0
c1cnc(N2CCN(c3ncc4c(n3)CCNC4)CC2)nc1 | - | 0 | 0 | - | -
Nc1c(C(=O)Nc2ccccc2Cl)nnn1-c1ccc2c(c1)OCCO2 | 33 | 0 | 0 | 0 | 65
COCCn1c(C)cc(C(=O)CSc2nc3nc(C)cc(C)n3n2)c1C | 0 | ? | 0 | 0 | 0
CC(C)=C(NC(=O)c1ccccc1)C(=O)N/N=C/c1ccc(O)cc1 | 31.2 | 0 | ? | 0 | 0
CC(=O)c1ccc(OCc2cc(C(=O)N(C)CC3COc4ccccc4O3)no2)cc1 (stereo not given) | - | - | - | 0 | -
Cc1c(-c2ccccc2)[nH]n2c(=O)c3c(nc12)CCCC3 | 29 | 0 | ? | 0 | 44
CN(C)/C=N/c1nc(-c2ccc3c(c2)OCO3)cs1 | 53 | ? | 0 | 0 | 178
CCCC(=O)c1ccc(N2CCCC2)c(F)c1 | 36.9 | ? | 0 | 0 | 76.1
Cc1ccc(S(=O)(=O)C/N=C(/NC(=S)N(c2ccccc2)c2ccccc2)c2ccccc2)cc1 | 21.5 | 0 | ? | 0 | 49.5
O=C(NCc1ccccc1)NCc1cccs1 | 22 | 0 | ? | 0 | 41
Cc1ccccc1OCC1Cc2c(nc(N)c(C#N)c2N)O1 (stereo not given) | 29.3 | 0 | 0 | 0 | 58.1
CC(=O)O[C@H](C(=O)O[C@@H]1C[C@@H](CCC[C@H]2O[C@H](C(=O)OC(C)C)CC[C@@H]2C)O[C@@H](CC#N)C1)c1ccccc1 | - | - | 0 | - | -
COc1cccc(-n2cc(C(=O)NC(C)C)c3ccccc3c2=O)c1 | 0 | ? | 0 | 0 | 0
Cc1ccc(-c2[nH]ncc2/C=N/n2c(C)nc3ccccc3c2=O)cc1 | 0 | 0 | 0 | 0 | 0
CCOc1ccccc1C=C1SC(=S)N(CC)C1=O | - | 0 | 0 | 0 | -
CC(C)(C)c1ccc(C(=O)Nc2ccc(C=C(C#N)C#N)cc2)cc1 | 72 | ? | 0 | 0 | 154
SMILES | CHX counter | LASV entry inh | Marburg entry inh | AMA1 RON2 block | Shiga inhibitor
COC(=O)C1CCN(CC(=O)Nc2cc(Cl)ccc2OC)CC1 | 0 | - | - | - | 0
CC1C=CCC2C(=O)N(c3cccc(C(=O)Nc4ccc(F)cc4)c3)C(=O)C12 (stereo not given) | 0 | ? | 0 | 0 | 0
CCCCC[C@H](C)N1C[C@H](COCc2ccccc2)Oc2cc(N3CCC[C@H]3COC)ccc2S1(=O)=O | - | - | - | 0 | -
CCOc1ccc(-c2nnc(NC(=O)Cc3cc(OC)c(OC)c(OC)c3)o2)cc1 | 18 | - | - | 0 | 73
Nc1ccccc1-c1ccccc1N | 0 | 0 | 0 | 0 | 0
COc1ccc(/C=C2\OC(=O)c3c(OC)cccc32)cc1OC | 38 | 0 | ? | 0 | 0
O=C(N/N=C/c1ccoc1)c1ccccc1 | 37 | - | - | 0 | 61
CN(C)C(=O)c1ccc(NC(=O)CSc2nnc(-c3ccc4c(c3)OCO4)o2)cc1 | - | 0 | ? | 0 | -
O=[N+]([O-])c1ccc2c(c1)nc1n2CCN(c2ccccc2)C1 | 37 | - | - | 0 | 29
COC(=O)c1ccc(NC(=O)c2ccccc2N(C)S(=O)(=O)c2ccccc2)cc1 | 16.3 | ? | 0 | 0 | 0
CC1C(=O)N2CCCc3cc(S(=O)(=O)Nc4ccc(Br)cc4F)cc1c32 (stereo not given) | - | 0 | - | - | -
CCn1cnc2cc(NCc3ccccc3Cl)ccc21 | 36 | 0 | 0 | 0 | 67
CCOC(=O)c1cc(-c2ccccc2)n(-c2cccc(C(=O)Nc3cccc(SC)c3)c2)c1C | - | 0 | - | - | -
Cc1c(C(=O)Nc2ccc(Nc3ccccc3)cc2)cccc1[N+](=O)[O-] | 0 | - | - | 0 | 0
Cc1ccc(NC(=O)Cc2ccc(-n3c(C)nc4cccnc43)cc2)c(Cl)c1 | - | 0 | - | - | -
COc1ccc(CNC(=O)c2cc(C3CC3)on2)cc1 | 25 | - | - | 0 | 0
COCCNC(=O)CCCn1c(SCC(=O)c2ccc(Br)cc2)nc2c(sc3ccccc32)c1=O | - | 0 | 0 | - | -
Cc1ccc(C(=O)CSc2nnc(-c3ccco3)o2)o1 | 39.6 | ? | 0 | 0 | 55.6
O=C(Nc1ccccc1)N1CCCC(CNS(=O)(=O)Cc2ccccc2)C1 (stereo not given) | 12.9 | - | 0 | 0 | 0
O=C(NCc1ccc(F)cc1)C(c1ccc(Cl)cc1)N(C(=O)c1csnn1)C1CC1 (stereo not given) | 0 | 0 | 0 | 0 | 0
c1coc(-c2nnc3sc(-c4cccs4)nn23)c1 | 13.6 | 0 | 0 | 0 | 0
CC(=O)Nc1cccc(C(=O)N/N=C/c2ccc(F)cc2)c1 | 34 | ? | 0 | 0 | 83
Cn1c(-c2cc(Cl)ccc2O)nc2c1c(=O)[nH]c(=O)n2Cc1ccccc1 | 0 | ? | 2µM | 0 | 0
CN1CCN(C(=O)c2cc3c(=O)n4ccccc4nc3s2)CC1 | 12 | 0 | 0 | 0 | 49
Cc1cccc(C)c1NC(=S)N/N=C/c1ccc(C(=O)O)cc1 | 0 | 0 | 0 | 0 | 0
SMILES | CHX counter | LASV entry inh | Marburg entry inh | AMA1 RON2 block | Shiga inhibitor
Cc1ccc(NC(=O)Nc2ccc(S(N)(=O)=O)cc2)cc1 | 30.1 | 0 | ? | 0 | 49.3
O=C(CSc1nnc2ccccn12)c1ccc(Cl)cc1 | 45 | ? | 0 | 0 | 124
NC(=O)c1c(/N=C/c2cccnc2)sc2c1CCCC2 | 25.1 | 0 | 0 | 0 | 47.2
C=CC(=O)N1C/C(=C/c2ccc(F)cc2)C(=O)/C(=C\c2ccc(F)cc2)C1 | - | 2.51µM | ? | 0 | -
Cc1ccc(SCCNC(=O)c2ccc(C)c(S(=O)(=O)Nc3ccccc3C)c2)cc1 | 0 | 10µM | 23µM | 0 | 0
Cc1cc(C)c(C(=O)CN2C(=O)NC3(CCC(C)CC3)C2=O)cc1C (stereo not given) | 0 | 0 | ? | 0 | 0
CCN(CC)c1ccc(NC(=O)CN(C)Cc2cccs2)cc1 | 0 | 0 | 0 | 12.6µM | 0
O=C(/C=C/c1cccc(Cl)c1)Nc1ncccn1 | 0 | 0 | 0 | 0 | 55
CCOC(=O)CC1C(=O)NCCN1C1CCCC1 (stereo not given) | 0 | 0 | 0 | 0 | 0
Cc1ccccc1N(C(=O)CCCC(=O)Nc1ccccn1)C(C(=O)NC1CCCC1)c1ccc(O)cc1 (stereo not given) | 0 | ? | 0 | 0 | 0
O=C(N/N=C/c1cccnc1)c1cccc(NC(=O)c2ccccc2Cl)c1 | 0 | 0 | 0 | 0 | 0
COc1ccc(NC2CCCN(C(=O)c3cc4ncccn4n3)C2)cc1 (stereo not given) | 24.7 | - | - | 0 | 36.5
Cc1ccc(-c2ccccc2NC(=O)C2C3C=CC(C3)C2C(=O)O)o1 (stereo not given) | 0 | 0 | ? | 0 | 0
Cc1nc(Nc2cccc(F)c2)c2oc3ccccc3c2n1 | 28.4 | 0 | 0 | 0 | 97.3
CCN1CCCC1CN(Cc1cc2ccc(C)cc2[nH]c1=O)C(=S)Nc1cccc(OC)c1 (stereo not given) | 0 | ? | 10µM | 0[11.6 µM] | 0
CN(C)c1ccc(/C=N/NC(=O)Cn2nnc3ccccc32)cc1 | 0 | ? | 0 | 0 | 0
CCCOc1ccc(/C(O)=C2/C(=O)C(=O)N(CCCn3ccnc3)C2c2cccnc2)cc1 (stereo not given) | 0 | 0 | 0 | 0 | 0
